HTT aggregate = inhibitors of mutant huntingtin aggregate formation in PC12 cells. PC12 HttQ103-GFP aggregates, Acumen cytometry, 40 h. Potency, µM (series often up to 46.1 µM), for inactives: top-dose activity change, negative = inhibition, most hits filed as inhibitors. hit rate 1.1% among 220,000; note: % is set by controls: 0 for no effect and ±100 for the full control effect; nearly all actives have a fitted effect of over 60% in size
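Quantitative HTS on tebufenozide-induced (100 nM) PC12 cells stably expressing polyQ103 Huntingtin exon 1–GFP. Reduction of bright GFP aggregates, detected by laser scanning cytometry after lysis, identified actives across the titration.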
ATXN2 expr inh = reduces ATXN2 reporter expression in HEK-293 cells | HEK-293 ATXN2-luciferase reporter, luminescence, 24 h | hit rate 0.72% among 360,000 | AID 1745845 | Potency, µM (series often up to 57 µM), inactives show at the top dose activity change, negative = inhibition, actives largely listed as inhibitors; note: % is set by controls: 0 for no effect and ±100 for the full control effect; nearly all actives have a fitted effect of over 55% in size
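qHTS (up to 57 uM final) was run with 24 h compound exposure of reporter cells at 37 °C. Each well was multiplexed: SteadyGlo luminescence measured ATXN2-luciferase expression after a fluorogenic Gly-Phe-AFC viability readout (25 uM final).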
ATXN viability = reduces viability in counter-screen for ATXN expression inhibitors; S2 cells (HEK-293 line with an ATXN2-luciferase reporter) viability, CellTiter-Fluor protease fluorescence, 24 h; Potency, µM (titrated, usually from 56.7 µM), usual class: cytotoxic; hit rate 0.49% among 400,000; note: nearly all actives have a fitted effect of over 40% in size
HTT ATP protect = Huntington cell model cytoprotection by ATP luminescence | AID 1471 | hit rate 0.14% among 230,000 | Potency, µM (doses to about 56.4 µM), for the others: cytoprotection (ATP increase), hits mostly activators | PC12 HTT-Q103 induced, cytoprotection, ATP luminescence, 40 h; note: % of control where 0% means no effect; nearly all actives have a fitted effect of over 45% in size
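Cells were plated at 1500 per well in phenol red-free DMEM with 5% equine and 5% calf serum. Tebufenozide (100 nM final) and compounds were added, then ATPlite reagent, and luminescence was read.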
HepG2 viability = kills HepG2 cells in TGF-b inhibitor counter-screen. Potency, µM (series often up to 46.1 µM), without a hit: at the highest dose activity change, negative = cytotoxicity, hits mostly cytotoxic. hit rate 0.76% among 410,000. HepG2 CAGA-GFP viability, ATP luminescence, 18 h. AID 588856
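CellTiter-Glo luminescence gave cytotoxicity after 18 hours at 37 degrees C. The cells were HepG2 CAGA-GFP in 1% FBS DMEM, stimulated with 500 pg/mL TGF-beta after compound addition. %Activity was normalised to no-cell wells (complete cell-killing) and DMSO (no toxicity), and curves were fitted and classified.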
TGFb inhibitor = blocks TGF-b signaling; HepG2 CAGA-GFP TGF-b/SMAD3 reporter, GFP fluorescence, 18 h; TGF-beta stimulated, 500 pg/mL final; Potency, µM (titrated, usually from 46.1 µM), without a hit: top-dose activity, negative = inhibition, usual class: inhibitors; hit rate 1.2% among 410,000; AID 588855; note: % is set by controls: 0 for no effect and ±100 for the full control effect; nearly all actives have a fitted effect of over 65% in size
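HEPG2 CAGA-GFP cells (1000/well, DMEM with 1% FBS) were pre-incubated 2 h at 37 degrees C, given compound by pin tool, then stimulated with TGF-beta at 500 pg/mL final for 18 h before per-cell GFP fluorescence imaging.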
An asterisk follows results filed as active; i = inactive; ? = inconclusive; . = no result given; ! = repeats disagree; [ ] = another dose, or the depositor's remark. An excerpt weighted towards active compounds, which were near 2.8% of everything screened. Calls come from the whole dose curve; as a rule, active = well fitted curve in the direction sought with a large enough effect; inconclusive = small, poorly fitted or top-dose-only effect, or another doubt; inactive = no such curve, though single readings can be large; an effect the other way counts as inactive or inconclusive. Potency is the fitted concentration of half-maximal effect.

SMILES | HTT aggregate | ATXN2 expr inh | ATXN viability | HTT ATP protect | HepG2 viability | TGFb inhibitor
O=C(CCl)N(c1ccccc1)C1CCS(=O)(=O)C1 (stereo unspecified) | 8.9µM* | ? | . | 13%[10 µM] | 13µM* | ?
COc1ccc([C@@H]2CC(=O)c3c(O)cc(O[C@@H]4O[C@@H](CO[C@@H]5O[C@@H](C)[C@@H](O)[C@@H](O)[C@H]5O)[C@@H](O)[C@@H](O)[C@H]4O)cc3O2)cc1O | . | . | . | 2% | . | .
CC1=CCC(C(C)(C)O)CC1 (stereo unspecified) | 28% | . | . | -87% | . | .
CCn1c2ccccc2c2cc(CN3CCN(Cc4ccc(Br)cc4)CC3)ccc21 | . | . | . | . | 11µM* | ?
O=S1(=O)Nc2c(cc(Cl)c3ccc(Cl)nc23)-c2ccccc21 | . | . | . | . | 2% | -1%
Cc1ccc(-n2nc3c(=O)n(CC(=O)NCCc4ccco4)nc(C)c3c2C)cc1 | . | 0% | i | . | -93% | 22µM*
Fc1cccc(/C=C2\CCCC3=C2NC(=S)NC3c2cccc(F)c2)c1 (stereo unspecified) | 8%[9.22 µM] | . | i | 15%[10 µM] | -12% | 8.9µM*
COc1ccc(C2CC(=O)Oc3c(C(CCN4CCCCC4)c4ccc(N(C)C)cc4)c(OC)cc(OC)c32)cc1 (stereo unspecified) | 28%[9.22 µM] | -22% | 8.9µM* | 21%[10 µM] | 7% | -12%
COc1ccc(-c2cn3nc(C)c(C)nc3n2)cc1OC | . | 28% | i | . | 15% | 4%
C=CC(=O)OCCCCCCOC(=O)C=C | . | . | . | 18% | . | .
CC(C)Cn1c(N)c(C(=O)COC(=O)c2ccc3c(c2)OCCO3)c(=O)n(C)c1=O | ? | -7% | i | -12% | -33% | -17%
CC(=O)c1cccc(-c2ccnc3c2CC(C(=O)Nc2ccc(Cl)c(C(F)(F)F)c2)O3)c1 (stereo unspecified) | . | 0% | ? | . | -23% | 13µM*
CC(C)n1c(O)c(/C=C2\C=NN=C2c2ccccc2)sc1=S | -19%[9.22 µM] | 2% | i | 3%[10 µM] | 16µM* | ?
O=C(c1ccco1)N1CCN(C(=O)C(Sc2ccccc2)c2ccccc2)CC1 (stereo unspecified) | 10µM* | -7% | i | -8%[0.074 µM] | -31% | ?
C[C@H]1Cc2c(COc3ccccc3)nc3c(c2CO1)CN(C(=O)C1CCCCC1)CC3 | . | . | . | -16%[10 µM] | . | .
O=C(NCC1CCN(Cc2ccc(Cl)cc2)CC1)C1CCCN(c2ncnc3c2nc2n3CCCCC2)C1 (stereo unspecified) | . | . | ? | . | -21% | -23%
Cc1ccc2nc(CNC(=O)c3cc(NC(=O)c4ccccc4)cc4ncn(C5CCCC5)c34)cn2c1 | . | . | i | . | . | .
Cc1cc(=O)[nH]c2ccc(O)cc12 | . | . | . | . | 4% | 3%
CCN1CCN(C(=O)Cn2ncc3c4ccccc4n(Cc4c(C)cc(C)cc4C)c3c2=O)CC1 | . | . | . | . | -96% | 16µM*
Cc1cccc(C(=O)Nc2sc(C)c(-c3ccccc3)c2C#N)c1 | 22µM* | 69% | ? | -54% | -16% | -27%
O=C1CCC[C@@H]2CC(N(Cc3cc4ccccc4s3)c3ccccc3)C[C@@H]3CCN1[C@H]23 (stereo partly specified) | . | . | . | . | 21% | -7%
OCc1ccc(-c2ccc(-c3ccc(CO)s3)o2)s1 | . | ? | . | -204% | . | .
Cc1cccc(NS(=O)(=O)c2cccc(C(=O)N3CCN(c4ccccn4)CC3)c2)c1 | . | -15% | i | . | 0% | ?
C[C@@]12CC[C@@H]3[C@H](CCC4=CC(=O)CC[C@]43C)[C@@H]1CC[C@@H]2C(=O)Cn1cnc2c(=S)nc[nH]c21 | . | . | . | -8%[10 µM] | . | .
Cc1ccc(-c2ccc(C(=O)Nc3ccccc3)o2)c2ccccc12 | 4% | -8% | i | . | -10% | ?
SMILES | HTT aggregate | ATXN2 expr inh | ATXN viability | HTT ATP protect | HepG2 viability | TGFb inhibitor
C=CCn1c(=S)[nH]c2scc(-c3ccc(C)o3)c2c1=O | 22µM* | 2%[11.3 µM] | i | -5%[10 µM] | -1% | 24%
COc1ccccc1NC(=O)/C(C#N)=C/c1ccncc1 | . | -17% | i | . | 0% | 4%
COc1c2c(nc3ccccc13)O[C@@H]([C@@](C)(O)CO)C2 | . | . | . | 0%[1.9 µM] | . | .
CCc1nnc(NC(=O)[C@@H]2CCCN2C(=O)c2cccs2)s1 | . | . | . | . | -9% | -15%
COc1ccc(OC)c(-c2csc(N(C)C(=O)c3ccco3)n2)c1 | . | -19% | 35µM* | . | -5% | -4%
O=[N+]([O-])c1ccc(O)c(/C=N\N=C2c3ccccc3-c3ccccc32)c1 | 11µM* | 22µM* | ? | 26%[10 µM] | -38% | 2.8µM*
O=C(Nc1ccc(Cl)cc1)C1CCN(S(=O)(=O)c2ccc(Br)s2)CC1 | . | 0% | ? | . | -40% | 13µM*
Cc1[nH]c2ccccc2c1/C=N/NC(=S)NCc1ccccc1 | -7% | . | ? | -14%[10 µM] | -52% | 13µM*
CCOC(=O)c1cc(CC)sc1NC(=O)c1ccc(N2C(=O)CCC2=O)cc1 | 0% | -3% | i | -7%[10 µM] | 3.5µM* | -1%
Cc1onc(-c2ccccc2)c1C(=O)N/N=C/c1ccc([N+](=O)[O-])s1 | -17% | ? | i | . | 10µM* | ?
CC(=O)Nc1ccc(S(=O)(=O)NC2(C(F)(F)F)C(=O)Nc3c2c(=O)[nH]c(=O)n3Cc2cccnc2)cc1 (stereo unspecified) | -2%[9.22 µM] | -15%[11.3 µM] | i | 2%[10 µM] | 2.8µM* | 20%
CC(C)C[C@H](NC(=O)CNC(=O)[C@H](Cc1ccc(O)cc1)NC(=O)[C@H](CO)NC(=O)[C@H](Cc1c[nH]c2ccccc12)NC(=O)[C@H](Cc1cnc[nH]1)NC(=O)[C@@H]1CCC(=O)N1)C(=O)N[C@@H](CCCN=C(N)N)C(=O)N1CCC[C@H]1C(=O)NCC(N)=O (stereo in doubt) | . | -5% | i | . | . | .
CC(C)CC(NC(=O)OCc1ccccc1)C(=O)NC(Cc1ccccc1)C(=O)CCl (stereo unspecified) | . | ? | . | . | -102% | 10µM*
Cc1ccc(OCCn2c(CNc3cccc(C)c3)nc3ccccc32)cc1 | . | -16% | i | . | -35% | 13µM*
COc1cc(CNCc2cc3cc(C)ccc3nc2-c2ccc(F)cc2)cc(OC)c1OC | . | . | i | . | . | .
COc1ccccc1CCn1c(=O)c(-c2cccs2)nc2cncnc21 | . | . | . | 24% | . | .
CCN(c1ccccc1)C(CNS(=O)(=O)c1ccccc1)c1ccccc1 (stereo unspecified) | . | ? | ? | . | -48% | 16µM*
Cc1nnc2n1N=CC=C(c1ccccc1)S2 | . | . | . | 16µM* | -1% | ?
Cc1[nH]c2ccccc2c1/C=N/NC(N)=S | -4%[9.22 µM] | -1% | i | 25%[10 µM] | -15% | -12%
CC(C)CC(CSc1ccc(Br)cc1)N1CCN(C)CCC1=O (stereo unspecified) | . | . | . | . | -20% | -15%
CCc1ccc(C=O)cc1 | . | . | . | . | -4% | -2%
O=C(NC(c1ccc(F)cc1)c1ccc2ccccc2n1)C1CCN(CCOc2ccc(Cl)cc2)CC1 (stereo unspecified) | . | ? | 14µM* | . | -94% | 16µM*
